Source: PubChem (National Center for Advancing Translational Sciences (NCATS))
Most compounds without a hit are left out; they make up all but 21% or so of the library.
D3 antag: blocks the human D3 dopamine receptor. P35462. max response, negative = inhibition, %. D3R cells, DiscoveRx beta-arrestin luminescence, antagonist mode; stronger effect = lower value. hit rate 2.5% among 360,000; in the data active = max response below about -50%; inconclusive = no clear call, values can overlap the other calls
Target sequence (P35462 whole entry, looked up): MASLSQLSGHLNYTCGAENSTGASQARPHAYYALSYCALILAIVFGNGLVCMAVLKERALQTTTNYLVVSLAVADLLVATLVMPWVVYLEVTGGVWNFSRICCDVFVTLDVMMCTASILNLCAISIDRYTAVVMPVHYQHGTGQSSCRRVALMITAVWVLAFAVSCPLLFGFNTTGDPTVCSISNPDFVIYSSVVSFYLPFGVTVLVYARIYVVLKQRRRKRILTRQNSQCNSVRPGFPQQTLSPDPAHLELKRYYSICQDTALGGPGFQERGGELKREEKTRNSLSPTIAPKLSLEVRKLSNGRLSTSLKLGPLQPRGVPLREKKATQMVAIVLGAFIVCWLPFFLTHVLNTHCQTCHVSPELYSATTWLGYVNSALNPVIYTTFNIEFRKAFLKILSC
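Cells plated overnight at 1500 cells/well, then exposed to library compounds with dopamine controls for 90 minutes at 37 degrees C. DiscoveRx reagent added for 30–60 minutes at room temperature; luminescence read, quantitative HTS format.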
DRD3 agonist: activates the human D3 dopamine receptor. D3R DiscoveRx beta-arrestin cells, luminescence, 90 min. max activation, %. hit rate 0.58% among 410,000. AID 652048; in the data active = max activation above about 30%
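Agonist-mode cell screen: cells plated at 1500/well and incubated overnight at 37 °C, then exposed to library compounds for 90 min at 37 °C. Detection reagent was added for 30–60 min at room temperature, and luminescence was read.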
DT40 TDP1 no CPT: qHTS for Inhibitors of human tyrosyl-DNA phosphodiesterase 1 (TDP1): qHTS in cells in absence of CPT | DT40 Tdp1-/- hTDP1 cells, no CPT, ATP luminescence, 48 h | Potency, µM (doses to about 46.2 µM), usual class: inhibitors | hit rate 15% among 420,000; also: nearly all actives have a fitted effect of over 55% in size
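Chicken DT40 Tdp1-/- cells stably complemented with human TDP1 were seeded at 400 cells/well with DMSO in place of 20 nM camptothecin. After compound pinning, cells grew at least 48 hr at 37 °C; viability read by CellTiter-Glo luminescence.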
TDP1 cell CPT: growth inhibition of DT40 Tdp1-/-;hTDP1 cells with camptothecin (screen for TDP1 inhibitors) | chicken DT40 Tdp1-/-;hTDP1 cells + 20 nM CPT, ATP luminescence, 48 h | Potency, µM (series often up to 46.2 µM), most hits filed as inhibitors | hit rate 12% among 420,000 | AID 686979; also: nearly all actives have a fitted effect of over 55% in size
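Chicken DT40 Tdp1-/- cells complemented with human TDP1, 400 cells/well, exposed to compounds plus 20 nM camptothecin for at least 48 h at 37 C; viability read as ATP content by CellTiter-Glo luminescence.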
ClpP mod: qHTS Assay for Activators of ClpP. purified B. subtilis ClpP, FRET peptide cleavage, 20 min. Potency, µM (highest dose often 57.5 µM). hit rate 1.9% among 340,000. AID 651965, 2013; active = well fitted falling curve with a large enough effect; inconclusive = small, poorly fitted or top-dose-only effect; inactive = no such curve, though single readings can be large or run the other way; also: the source files actives as falling curves though it sought activators and does not explain the sign; nearly all actives have a fitted effect of over 65% in size
Target sequence (P80244 whole entry, looked up): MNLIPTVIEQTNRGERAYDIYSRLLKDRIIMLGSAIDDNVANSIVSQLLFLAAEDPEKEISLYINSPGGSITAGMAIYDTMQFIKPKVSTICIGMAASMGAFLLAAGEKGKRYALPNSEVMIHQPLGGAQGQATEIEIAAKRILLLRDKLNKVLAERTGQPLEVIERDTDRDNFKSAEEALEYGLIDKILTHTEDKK
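ClpP 10 microg/mL final, pH 8 Tris/KCl buffer with BSA, glycerol, Tween-20; compound pinned in; FRET-FV substrate; RT 20 min; Ex320/Em430; ΔFRET vs ADEP 5.8 microM, DMSO, no enzyme.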
IL-1B inflam inh: inhibitors of inflammasome signaling (IL-1 beta secretion) | THP-1 LPS/ATP IL-1B secretion, AlphaLISA, 16 h; stronger effect = lower value | activity change, % at 57.5 µM | hit rate 4.7% among 360,000 | AID 743279; in the data active = activity change below about -50%; inconclusive = mostly about -30% to -49%
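THP-1 cells pretreated 1 hr with compounds (up to 57.5 uM final), then stimulated with LPS (250 ng/mL final) plus ATP (1.25 mM final); secreted IL-1B measured by AlphaLISA after 16 hr, decreased signal indicating inhibition.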
Hits are given with their value; n = inactive; u = inconclusive; x = not tested or not shown; ! = not confirmed by another sample. Unless noted, calls follow the shape of the dose curve; as a rule, active = well fitted inhibition curve with a large enough effect; inconclusive = small, poorly fitted or top-dose-only effect; inactive = flat fitted curve, though single readings scatter.

SMILES	D3 antag	DRD3 agonist	DT40 TDP1 no CPT	TDP1 cell CPT	ClpP mod	IL-1B inflam inh
O=C(Nc1ccc(F)cc1)c1cccnc1	n	n	u	9.2µM	n	n
CC12CCC(C(=O)N(CSC(=S)N/N=C\c3ccccc3O)C1=O)C2(C)C (stereo not given)	n	n	14.6µM	u	n	n
Cc1cccc2c1N(CCOc1ccc(C(C)(C)C)cc1)C(=O)C2=O	n	n	4.1µM	2.9µM	u	n
COc1ccccc1COCC(O)CNCC1(N2CCCCC2)CCCCC1 (stereo not given)	-60	n	n	n	n	n
c1ccc(-c2ccc(C3=Nn4c(Cn5nnc6ccccc65)nnc4SC3)cc2)cc1	n	n	u	23µM	u	-57
Cn1ncc2c(NCc3ccccc3)nc(NCCCO)nc21	n	n	n	n	n	n
Cn1cccc1C(=O)N1CCC2(CCCN(c3cccc(-c4ccccc4)c3)C2)CC1	x	x	13µM	u	x	x
CCn1cc(CNCc2cn[nH]c2-c2cc3ccccc3o2)cn1	n	n	23.1µM	18.4µM	x	n
Clc1ccc(-c2cnnc(-c3ccccn3)n2)cc1	n	n	u	u	n	n
COc1ccc(CCCc2nnc(SCC(=O)Nc3ccc(C)cc3)o2)cc1	x	n	n	n	n	x
Cc1ccc(S(=O)(=O)N2CCOCC2)cc1C(=O)N1CC(C)OC(C)C1 (stereo not given)	n	n	n	n	n	n
COc1c(O)cc2c(-c3ccccc3)cc(=O)oc2c1OC	x	x	n	n	x	x
Cc1ccc(C)c(NC(=O)C2CCCN(S(=O)(=O)c3cccnc3)C2)c1 (stereo not given)	n	n	n	n	n	n
O=C(COC(=O)[C@@H]1CC(O)CN1S(=O)(=O)c1ccccc1[N+](=O)[O-])c1ccccc1 (stereo not given in full)	n	n	n	n	x	n
CCn1ccnc1CN(C)Cc1cn(-c2ccc(C)cc2)nc1-c1cccc(C)c1	n	n	n	u	x	-249
COc1ccc(OC)c(NC(=O)CSc2nnc(C3CCCCC3)o2)c1	n	n	n	n	x	n
S=C(c1ccc(N2CCCC2)cc1)N1CCCCC1	u	n	18µM	16µM	n	n
COCCS(=O)(=O)N(Cc1ccc(Br)cc1)[C@@H](C)C(=O)OC	n	n	n	n	n	n
COc1ccc2c(c1)sc1ncc(C(=O)NCc3ccccc3F)c(=O)n12	x	n	n	n	11µM	x
Cc1cccc(NS(=O)(=O)c2ccc3c(c2)CC(C)N3C(=O)C2CCC2)c1C (stereo not given)	x	n	18µM	u	n	x
COc1cccc2c(=O)cc(C)n(CC(=O)Nc3cccc(C)c3)c12	n	n	18µM	u	n	n
CCCNC(=O)Cn1c(=O)oc2cc(S(=O)(=O)N3CCCC3)ccc21	n	n	n	n	n	n
NC(=O)CSc1nc(C23CC4CC(CC(C4)C2)C3)nc2ccccc12	n	n	25.9µM	u	n	u
COc1ccc(C2CC(=O)c3cnc(NC(=O)c4ccco4)nc3C2)cc1 (stereo not given)	n	n	n	n	n	n
CCOC1=C2CN(S(=O)(=O)c3ccc(C)cc3)C(c3ccc(CC)cc3)CC2n2c(=O)n(-c3ccccc3)c(=O)n2C1 (stereo not given)	n	n	n	n	n	n
SMILES	D3 antag	DRD3 agonist	DT40 TDP1 no CPT	TDP1 cell CPT	ClpP mod	IL-1B inflam inh
Cc1cccc(NC(=O)NCCN2CCN(c3ccccc3)CC2)c1C	-70.7	n	n	n	n	n
NCCCC(=O)N1c2ccccc2Sc2ccc(Cl)cc21	n	n	23µM	u	n	u
CCN(CC(=O)Nc1c(F)cccc1F)C(=O)c1nn(C)c(=O)c2ccccc12	n	n	n	n	n	n
COc1ccc(Cn2c(C3CCCCC3)nc3c(c(=O)c4ccccc4n3C)c2=O)cc1	n	n	16µM	u	n	n
CCC(C)NC(=O)CSc1nnc(-c2ccncc2)n1-c1ccc(OC)cc1 (stereo not given)	n	n	n	n	n	n
COc1cc(CNCc2ccc(OC)cc2OC)cc(OC)c1	n	n	20.6µM	u	n	n
OC[C@@H]1CN(Cc2ccc(-c3ccccc3)cc2)C[C@H](n2cnc3c(NC4CC4)ncnc32)O1	n	n	u	u	n	n
CSc1nc(N)nc2c1ncn2CC(=O)NCc1ccccc1	n	n	u	u	u	n
N#CC1=C(SCC(=O)Nc2ccccc2)NC(=O)CC1c1ccco1 (stereo not given)	n	n	18µM	7.3µM	n	n
Cc1nc2c(-c3ccc(F)cc3)cnn2c(N)c1-c1ccc(F)cc1	u	n	4.61µM	20.6µM	x	-67.0
CC1CCN(C(=O)c2cc(-c3ccc(Br)cc3)on2)CC1	x	n	n	n	n	x
CCOc1ccccc1NC(=O)COc1coc(CN2CCc3ccccc32)cc1=O	n	n	u	u	x	n
Cc1ccc2c(c1)N(C(=O)NCc1ccccc1)CCO2	x	n	n	n	n	x
Cc1ccccc1N1C(S)=C(C#N)C(=O)NC1c1cccs1 (stereo not given)	-73	n	u	u	n	n
CCOc1cc(S(=O)(=O)NCCCN2CCOCC2)c(C)cc1C	n	n	n	n	n	n
Cc1cc(C(=O)OCC(=O)Nc2cccnc2Cl)c2ccccc2n1	n	n	n	n	x	n
CCCn1c(NC(=O)C2CCN(S(=O)(=O)c3cccs3)CC2)nc2ccccc21	n	n	16µM	15µM	n	u
COc1ccc(N(CC(=O)NCCc2ccc(C)cc2)S(=O)(=O)c2c(C)nn(C)c2C)cc1	x	n	u	u	n	x
Cc1nnc2ccc(N3CCN(c4cccc(C(F)(F)F)c4)CC3)nn12	n	n	16µM	26µM	n	n
CCC(C)NCCOCCOc1ccccc1-c1ccccc1 (stereo not given)	-69	n	u	u	n	u
COC(=O)Cn1ccc2cc(S(=O)(=O)N3CCCCC3)ccc21	n	n	u	21µM!	n	n
CC(C)CN(CCNC(=O)c1cc(-c2ccc(Cl)s2)nc2ccccc12)CC(C)C	x	n	n	n	n	x
O=C(CCCCC(=O)NCCCc1ccccc1)NCCCc1ccccc1	n	n	u	n	n	n
CCCC(=O)NC(C)c1nc(-c2ccc(C)cc2)no1 (stereo not given)	n	n	u	u	n	n
O=c1[nH]c(=S)[nH]c2c1C(c1ccc(F)cc1)OC(CCOCc1ccccc1)C2 (stereo not given)	n	n	n	n	n	n
CCOc1ccc(-n2c(=O)c3c4c(sc3n(CC(=O)NC(C)CC)c2=O)CCCCC4)cc1 (stereo not given)	x	n	n	n	n	x
CCOC(=O)c1c(NC(=O)c2ccoc2C)sc(C)c1C	n	n	20.6µM	n	8.91µM	n
